The record followed here is PubChem BioAssay (NCI).

What all share (experiment): NCI-60 one-dose screen, 48 h (100 = growth as untreated, 0 = no growth, -100 = all killed)
What all share (settings): 10 µM

Experiment [1] has as its system T-47D breast.
Experiment [2] has as its system BT-549 breast.
The subject of experiment [3] is MDA-MB-435 melanoma.
Experiment [4] concerns SW-620 colon.
Experiment [5] relates to MCF7 breast.
Experiment [6] deals with HCT-116 colon.
The subject of experiment [7] is HCC-2998 colon.
In experiment [8] the test system is KM12 colon.

Compounds without any hit were thinned out: in the full panel of roughly 83,000, 20% have a hit.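 How to read the values: 0–100, growth inhibition (40 = 60% inhibited); 0, no net growth; -100 to 0, cell death (-40 = 40% of starting cells died; -100 = all dead).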 Unmarked numbers belong to inactive results. Calls of active or inactive are those of the source. How the source made its calls: active means growth percent below 10; inactive means the rest.

On to `CN(C)c1ccc(/C=N/NC(=O)c2ccccc2Nc2cccc(C(F)(F)F)c2)cc1`, for which the growth in experiment [1] is 75.6%; in experiment [2], 79.1%; in experiment [3] it was 92.3%; in experiment [4], 93.6%; in experiment [5] it was 92.5%; in experiment [6] it was 75.1%. The growth in experiment [7] is 116%.

Turning to `COc1ccc(-c2n[nH]nc2-c2cc(OC)c3c(c2OC)OCO3)cc1`, the growth in experiment [1] was 27.9%; in experiment [2], 16.8%; in experiment [3], -12.3% (active); in experiment [4], 19.4%; in experiment [5], 27.7%; in experiment [6], 25.6%. Moreover, in experiment [7], the growth is 39.6%.

`CCOC(=O)c1cc(C(=O)c2cc(OC)cc(OC)c2)n2ncc3ccccc3c12`: the growth in experiment [1] was 12.8%; in experiment [2], 27.3%; in experiment [3], 4.07% (active); in experiment [4] it was 8.21% (active); in experiment [5] it was 15.9%; in experiment [6] it was 4.23% (active). The growth in experiment [7] was 69.1%.

With `CC(C)CCN(CCC(C)C)CC(=O)Nc1ccc(S(=O)(=O)c2ccc(NC(=O)CN(CCC(C)C)CCC(C)C)cc2)cc1`, the growth in experiment [1] was 52.7%; in experiment [2] it was 42.2%; in experiment [3], 65.7%; in experiment [4], -1.98% (active); in experiment [5], 15.3%; in experiment [6] it was -54.2% (active). In addition, the growth in experiment [7] is 95.8%.

As to `O=C1/C=C/[C@@H](O)[C@@H]2C[C@@H](O)C[C@H]2/C=C/CCC[C@H](CCc2ccc(NC(=S)Nc3ccc4c(c3)C(=O)OC43c4ccc(O)cc4Oc4cc(O)ccc43)cc2)O1`, the growth was 21.2% in experiment [1]; 21.3% in experiment [2]; 18.8% in experiment [3]; 3.26% (active) in experiment [4]; -5.59% (active) in experiment [5]; -37.2% (active) in experiment [6]. Moreover, the growth in experiment [7] is -7.57% (active).

Take `CC(C)(C)c1ccc(S(=O)(=O)Oc2ccc(NC(=O)C3CCCCC3)cc2)cc1`: the growth in experiment [1] was 0.897% (active); in experiment [2], 51.8%; in experiment [3] it was 59.6%; in experiment [4] it was 51.9%; in experiment [5], 19.8%; in experiment [6] it was 30.8%. Moreover, in experiment [7], the growth is 51.8%.

`COc1cc(CNC(=O)C2CSC3(C)c4ccccc4C(=O)N23)cc(OC)c1OC` (stereo not drawn): the growth in experiment [1] is 87.2%; in experiment [2], 108%; in experiment [3], 105%; in experiment [4], 101%; in experiment [5], 93.7%; in experiment [6] it was 98.1%. The growth in experiment [7] is 95.5%; in experiment [8], 106%.

With `N#Cc1c(-c2ccc(Cl)cc2)cc(-c2cc(O)ccc2O)nc1N`, the growth in experiment [1] was 8.26% (active); in experiment [2] it was 22.6%; in experiment [3], 6.77% (active); in experiment [4], 8.32% (active); in experiment [5], 4.41% (active); in experiment [6] it was 19.8%. Moreover, the growth in experiment [7] was 52.7%; in experiment [8], 27.2%.

For `CCCN(CCC)C(=O)[C@H](CC)[C@@H]1CC[C@@H](C)[C@@H]([C@H](C)[C@@H](O)[C@@H](C)C(=O)[C@H](CC)C2O[C@]3(C=C[C@@H](O)[C@]4(CC[C@@](C)([C@H]5CC[C@](O)(CC)[C@H](C)O5)O4)O3)[C@H](C)C[C@@H]2C)O1` (stereo partly drawn), the growth in experiment [1] is 11.1%; in experiment [2], 6.17% (active); in experiment [3] it was 3.17% (active); in experiment [4], 9.23% (active); in experiment [5] it was -15.3% (active); in experiment [6], 6.43% (active). The growth in experiment [7] is 4.75% (active).

Regarding `C[C@]12CC[C@@H]3c4ccc(OS(=O)(=O)O)cc4CC[C@H]3[C@@H]1CC[C@@H]2NS(=O)(=O)c1ccc(-c2ccccc2)cc1`, the growth in experiment [1] was 49.8%; in experiment [2], 53.9%; in experiment [3], 69.4%; in experiment [4] it was 75.3%; in experiment [5], 30.2%; in experiment [6], 36.2%. The values for the growth in experiment [7] and in experiment [8] were 80.9% and 60.5%, respectively.

Consider `COc1cc(OC)c2c(=O)c(O)c(-c3ccccc3)oc2c1`, for which the growth was 92.1% in experiment [1]; 85.6% in experiment [2]; 86.9% in experiment [3]; 77.7% in experiment [4]; 70.1% in experiment [5]; 63.1% in experiment [6]. The growth is 83.9% in experiment [7] and 78.7% in experiment [8].

On to `C[C@@H](O)[C@H]1C(=O)N2C(C(=O)O)=C(SC3CN[C@H](C(=O)N(C)C)C3)[C@H](C)[C@H]12` (stereo partly drawn), for which the growth in experiment [1] was 98.2%; in experiment [2], 105%; in experiment [3] it was 101%; in experiment [4], 99.4%; in experiment [5], 101%; in experiment [6], 104%. Further, the growth in experiment [7] is 106%; in experiment [8], 108%.

Turning to `COc1cc2c3c(n([C@H]4CCOC4)c(=O)c2cc1OC)-c1cc2c(cc1C3=O)OCO2`, the growth is 11.8% in experiment [1]; 48.2% in experiment [2]; 59.3% in experiment [3]; 46.2% in experiment [4]; 14.2% in experiment [5]; 31% in experiment [6]. For the same molecule, the growth is 70.5% in experiment [7] and 57.1% in experiment [8].

Consider `CN1C(=O)C2(Nc3cc(Cl)ccc3S2)c2cc(Cl)ccc21` (stereo not drawn), for which the growth in experiment [1] was 71.6%; in experiment [2], 80.1%; in experiment [3] it was 98.4%; in experiment [4] it was 94%; in experiment [5] it was 75.4%; in experiment [6] it was 82.9%. The figures for the growth in experiment [7] and in experiment [8] were 93.5% and 99%, respectively.

As to `CN1CCN(c2cc3c(cc2F)c(=O)c(C(=O)O)cn3-c2ccc(F)cc2)CC1`, the growth in experiment [1] is 99.9%; in experiment [2], 92.4%; in experiment [3], 103%; in experiment [4] it was 98%; in experiment [5] it was 104%; in experiment [6], 95.5%. The results for the growth in experiment [7] and in experiment [8] were 106% and 99%, respectively.
